Experimental findings from PubChem BioAssay AID492998 (Southern Research Specialized Biocontainment Screening …, 2010) are described below.

Among all 2,300 compounds or so, about 550 (24%) were called active. Not all results are given here. Potency and affinity values are given separately. A number with no mark means an inactive call. How the calls were made is not given here.

As usually defined, the viability is a read-out of living cells in per cent, often relative to untreated cells.

This assay is described as follows: Vero E6 cell cytotoxicity, dose response, cytotoxicity control for non-replicating M. tuberculosis project, secondary assay (AID 492998).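 Further: 100% = vehicle-treated cells and 0% = background wells.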 Particulars: series mostly up to 20 µM; viability: at the top concentration.
Take `O=C(Nc1nc2c(Cl)cccc2s1)c1ccc([N+](=O)[O-])o1`: the “viability” value is 76.2%. As for `COc1ccccc1OCC(=O)N/N=C/C=C/c1ccc([N+](=O)[O-])o1`, the “viability” value is 73.2%. Then `Cc1ccccc1NC(=O)c1nc[nH]c1C(=O)NCc1ccccc1`, with 97.9%; and `O=C(Nc1ccccc1F)c1ccc(Br)o1`, with 104%. With `COc1ccccc1NC(=O)c1cnc(SC)nc1`, the “viability” value is 105%. On to `N=c1oc2ccc(Cl)cc2cc1C(=O)NC1CCCCCC1`, for which the “viability” value is 99.1%.

`COc1cc2c(cc1OC)CN(CCC(=O)c1ccc(Br)cc1)CC2`: the “viability” value is 88.3%.

For the molecule `CC1(C)C[C@H]2C=C(C=O)[C@]3(C=O)C[C@]3(C)[C@H]2C1`, the “viability” value was 96.4%. The result for `CCc1ccc(C(=O)COC(=O)c2ccc(Cl)nc2)cc1` reads 105%. `O=C(OCc1nnc(-c2ccccc2)o1)c1ccc(Br)o1`: the “viability” value was 92.2%. With `Nn1c(SCCOc2ccc(Cl)cc2)nnc1-c1cccnc1`, the “viability” value was 94.8%.

`COc1ccc(C(=O)COC(=O)c2ccc([N+](=O)[O-])s2)cc1OC`: the “viability” value is 84.3%. The result for `COc1cc(C=O)ccc1OCCOCCOc1ccc(Cl)cc1` reads 103%; that for `COC(=O)CCc1nc2c(C#N)c(-c3ccc(Cl)cc3)ccn2n1`, 105%; that for `O=C(Nc1ccc(Br)cc1)c1cc([N+](=O)[O-])cc([N+](=O)[O-])c1`, 98.3%.

For the molecule `O=C(NCC1CCCCC1)c1ccco1`, the “viability” value is 101%. Take `Oc1ccccc1-c1nnc(COc2ccccc2)o1`: the “viability” value was 78.1%.

For the molecule `CC1CC(C)CN(C(=O)COC(=O)c2ccc([N+](=O)[O-])o2)C1` (stereo not given), the “viability” value is 96.2%. For `CC12CN3CC(C)(CN(C1)C3c1ccc([N+](=O)[O-])o1)C2` (stereo not given), the “viability” value is 92.9%. The result for `Cc1cccc(NCCC(=O)c2ccc([N+](=O)[O-])cc2)c1C` reads 75.4%; that for `Cc1ccc(CCC(=O)Nc2ccc(C)c(C)c2)o1`, 103%; that for `O=[N+]([O-])c1ccc(CN2CCN(c3ccc(Cl)cc3)CC2)o1`, 108%. Regarding `Cc1cccc(NC(=O)c2n[nH]c([N+](=O)[O-])c2Br)c1C`, the “viability” value is 102%.

For `COc1ccc(NC(=O)c2ccc(-c3ccc([N+](=O)[O-])cc3)o2)cc1OC`, the “viability” value is 106%. For the molecule `Cc1cccc(CSc2nnc(-c3ccco3)o2)c1`, the “viability” value is 99.6%.

`CC(C)(C)c1ccc(OCCCC(=O)NC2=NCCS2)cc1`: the “viability” value is 86%. Then `Cc1ccc(NC(=O)COc2ccccc2)cc1Cl`, with 101%; and `O=C(NCCC1=CCCCC1)c1coc(=O)c(Br)c1`, with 106%; and `O=C(COC(=O)c1ccc(Br)o1)Nc1ncc([N+](=O)[O-])s1`, with 105%. The result for `COC(=O)c1ccc(COC(=O)CCS(=O)(=O)c2ccc(C)cc2)cc1` reads 99.5%.

`CCOC(=O)CC(=O)Nc1ccc(C(=O)OCC)cc1`: the “viability” value was 107%. The result for `C=CCc1ccc2oc(C(=O)OCC)cc(=O)c2c1O` reads 93.4%; that for `CCNC(=O)NC(=O)C(C)OC(=O)CCCSc1nc2ccccc2s1` (stereo not given), 99%.

For `Cc1cccc(C)c1NC(=O)COC(=O)CCc1c[nH]c2ccccc12`, the “viability” value was 103%. Then `O=S1(=O)N=C(N/N=C/C=C/c2ccccc2)c2ccccc21`, with 82.8%. `Cc1cc(C)c(C(=O)COC(=O)c2ccc([N+](=O)[O-])o2)cc1C`: the “viability” value is 104%. The result for `Cc1ccc(NC(=O)c2noc(C(C)C)c2[N+](=O)[O-])cc1` reads 90.1%; that for `O=C(Nc1ccc([N+](=O)[O-])cc1)c1ccc(Cn2cc([N+](=O)[O-])cn2)cc1`, 82.7%; that for `O=C(Nc1ccccc1F)c1ccc(CSc2ccccc2)o1`, 96.3%. For the molecule `Cc1[nH]c2ccccc2c1C(=O)C(C)OC(=O)c1ccc([N+](=O)[O-])o1` (stereo not given), the “viability” value is 80.2%. As for `COCCn1c(C)cc(C(=O)COC(=O)c2ccc([N+](=O)[O-])o2)c1C`, the “viability” value is 82%.

On to `Cc1cc(C(=O)N/N=C/c2ccc([N+](=O)[O-])o2)c(C)o1`, for which the “viability” value was 79.9%.

Consider `CCCCC1CCC(C(=O)Nc2ccc(S(=O)(=O)Nc3nccs3)cc2)CC1` (stereo not given), for which the “viability” value is 101%. The result for `CCCOC(=O)c1ccc(NC(=O)c2ccccc2OC)cc1` reads 97.1%; that for `CCOC(=O)C1CCN(Cc2ccc(-c3ccccc3)cc2)CC1`, 116%; that for `OC(C#CCN1CCOCC1)c1cccs1` (stereo not given), 97.2%. Then `C=CCNc1nnc(Sc2ncccc2[N+](=O)[O-])s1`, with 88.3%; and `S=C1CN=C(c2ccccc2)c2cc(Cl)ccc2N1`, with 106%. On to `CC(C)Oc1ccc(C(=O)CCN2CCCCC2)cc1`, for which the “viability” value is 88.4%. `Cc1ccc(CCC(=O)Nc2cc(Cl)ccc2Cl)o1`: the “viability” value is 95.9%. Consider `CCOc1ccc(CC(=O)N2N=C(C)CC2(O)C(F)(F)F)cc1` (stereo not given), for which the “viability” value was 94.2%. `CCn1nnc(NC(=O)c2ccc(-c3ccc(Cl)cc3)o2)n1`: the “viability” value was 96.3%. Then `CCn1nnc(NC(=O)COc2ccc(C3CCCCC3)cc2)n1`, with 98.9%; and `O=C(c1ccc([N+](=O)[O-])o1)N1CCN(Cc2ccccc2)CC1`, with 89.4%; and `Cc1ccc(OCC(=O)N/N=C/c2ccc([N+](=O)[O-])o2)cc1`, with 94.7%.

Take `O=C(NCc1ccc(F)cc1)c1ccc(Br)o1`: the “viability” value was 95.5%.

Consider `O=C(NCCC1=CCCCC1)c1ccc(F)cc1`, for which the “viability” value is 102%. The result for `O=C(CCC1CCCC1)Nc1ccc(Br)cn1` reads 80.5%; that for `O=C(c1cc(F)ccc1F)C1CCCN(Cc2ccc3nonc3c2)C1` (stereo not given), 85%; that for `CC(C)Cn1c(N)c(C(=O)COC(=O)c2cnc(Cl)c(Cl)c2)c(=O)n(C)c1=O`, 92.2%. As to `COc1cc(N=c2ssnc2Cl)cc(OC)c1`, the “viability” value is 101%. Regarding `CCOC(=O)COc1ccc2c(=O)cc(-c3ccccc3)oc2c1`, the “viability” value is 111%. Then `COC(=O)C(C)Oc1ccc2cc(-c3ccccc3)c(=O)oc2c1` (stereo not given), with 109%. On to `Cc1ccccc1OCC(=O)OCC(=O)c1ccc[nH]1`, for which the “viability” value is 101%. Then `COc1cccc(OCc2nnc(-c3cccs3)o2)c1`, with 108%; and `Fc1ccc(-c2nnc(CSc3nnc(-c4cccs4)o3)o2)cc1`, with 100%; and `Cc1ccc(-c2nnc(-c3cccs3)o2)cc1`, with 95.6%.

On to `Fc1ccc(-c2nnc(-c3ccc(F)cc3)o2)cc1`, for which the “viability” value is 97.5%. The result for `Cc1cc(C(=O)N/N=C/c2ccc(OC(=O)c3ccccc3Br)cc2)n[nH]1` reads 92.3%. The result for `Oc1oc(-c2ccco2)nc1C=Nc1cccc(Cl)c1` reads 93.7%; that for `CCc1cc(C(c2ccncc2)N2CCN(C)CC2)c(NC(=O)c2ccccc2)s1` (stereo not given), 101%; that for `CCOC(=O)C1(CC2CCCCO2)CCN(Cc2nccn2-c2ccc(OC)cc2)CC1` (stereo not given), 106%. The result for `COC12C(COC(N)=O)C3=C(C(=O)C(C)=C(N)C3=O)N1CC1C2N1C` (stereo not given) reads 79.6%; that for `c1ccc(C2=Nc3ccccc3OC2)cc1`, 98.2%; that for `Cc1cc2nc(/N=C(\N)NC(=O)C(C)C)nc(C)c2cc1C`, 83.2%.
